Source: PubChem BioAssay (Tox21)
Records with an inconclusive call do not appear. Entries that show only a call come without a potency. Values without a mark were called inactive. Calls of active or inactive are those of the source. Calls follow the shape of the full dose curve.

Test: p53 small molecule agonists, cell-based qHTS assay: qHTS cell viability counter screen (AID 1963581); also: nearly all actives have a fitted effect of over 45% in size
Details: p53RE-bla HCT-116 viability, ATP luminescence, 16 h; series mostly up to 66 µM
Text: National Center for Advancing Translational Sciences [NCATS]
Division of Preclinical Innovation [DPI]
U.S. Environmental Protection Agency [EPA]
National Institutes of Environmental Health Sciences [NIEHS]
National Toxicology Program [NTP]
U.S. Food and Drug Administration [FDA]
p53, a tumor suppressor protein, is activated following cellular insult, including DNA damage and other cellular stresses. The activation of p53 regulates cell fate by inducing DNA repair, cell cycle arrest, apoptosis, or cellular senescence. The activation of p53, therefore, is a good indicator of DNA damage and other cellular stresses. The CellSensor p53RE-bla HCT-116 cell line (Invitrogen) contains a stably integrated beta-lactamase reporter gene under control of the p53 response elements. The activation of the reporter gene under culture conditions can be detected by fluorescence intensity. This cell line was used to screen the Tox21 compound library in a 1536-well plate format and to identify agonists that activate the p53 signaling pathway. The cytotoxicity of the Tox21 compound library against the p53 RE-bla HCT-116 cell line was tested in parallel by measuring the intra cellular ATP content in the same wells.
Tox21 Assay Protocol Summary:
The p53RE-bla cells were dispensed at 4,000 cells/5 ul/well in 1536-well black wall/clear bottom plates using a Multidrop dispenser. After the assay plates were incubated at a 37 C/5% CO2 incubator for 5 hours, 23 nL of compounds dissolved in DMSO, positive controls or DMSO only was transferred to the assay plate by a pin tool. The plates were incubated at 37 C for 16 hours. After 1 uL of LiveBLAzerTM B/G FRET substrate was added using a Flying Reagent Dispenser, the plates were incubated at room temperature for 2 hours, and fluorescence intensity was measured by an Envision plate reader. For cell viability readout that measures cytotoxicity, 4 ul/well of CellTiter-Glo reagent was added into the assay plates using a Flying Reagent Dispenser. After 30 min incubation at room temperature, the luminescence intensity in the plates was measured using a ViewLux plate reader.
Potency is read from the fitted curve at half-maximal effect.

Row | Compound | Potency | activity change, negative = cytotoxicity
1 | O=[N+]([O-])c1ccc(CBr)cc1 | inactive | 
2 | Cc1nn(-c2cc(NS(C)(=O)=O)c(Cl)cc2Cl)c(=O)n1C(F)F | inactive | 
3 | CC(C)(C)OOC(C)(C)CCC(C)(C)OOC(C)(C)C | inactive | 
4 | CCCCCCCCSC(=O)Oc1cc(Cl)nnc1-c1ccccc1 | inactive | 
5 | CCCCCCCCCl | inactive | 
6 | Cn1cc(-c2ccccc2)c(=O)c(-c2cccc(C(F)(F)F)c2)c1 | inactive | 
7 | C#CCOC(=O)/C=C(C)/C=C/CC(C)CCCC(C)C (stereo not given) | inactive | 
8 | CC(Oc1ccc(Cl)cc1Cl)C(=O)O (stereo not given) | inactive | 
9 | c1ccc2c(c1)Oc1ccccc1O2 | inactive | 
10 | CCOP(=S)(OCC)Oc1ccc2c(C)c(Cl)c(=O)oc2c1 | inactive | 
11 | O=C(CCN1CC1)OCC(CO)(COC(=O)CCN1CC1)COC(=O)CCN1CC1 | inactive | 
12 | NNc1ccccc1 | inactive | 
13 | [Cl-].[Cl-].[Cl-].[Fe+3] | inactive | 
14 | O=c1[nH]c2ccccc2c(=O)o1 | inactive | 
15 | [O]=[Cr](=[O])([OH])[O][Cr](=[O])(=[O])[OH] | 18.4 µM (active) | 
16 | CC(C)Oc1cc(-n2nc(C(C)(C)C)oc2=O)c(Cl)cc1Cl | inactive | 
17 | CC(C)=CC1C(C(=O)OCN2C(=O)C3=C(CCCC3)C2=O)C1(C)C (stereo not given) | inactive | 
18 | CN(C)CCC#N | inactive | 
19 | Cc1ccc(N)cc1N | inactive | 
20 | Nc1ccccc1C(=O)OCC(O)CO (stereo not given) | inactive | 

Row | Compound | Potency | activity change, negative = cytotoxicity
21 | [O-][Cl+]O | inactive | 
22 | N#CCCO | inactive | 
23 | C=CCc1cc(OC)c2c(c1)OCO2 | inactive | 
24 | CC1COC2(c3ccccc3Cl)c3cc(Cl)ccc3NC(=O)CN12 (stereo not given) | inactive | 
25 | CO[C@@H]1[C@H](OC(=O)NC(=O)CCl)CC[C@]2(CO2)[C@H]1[C@@]1(C)O[C@@H]1CC=C(C)C |  | 4.01% [at 13.5 µM]
26 | c1ccc(-c2cccc(-c3ccccc3)c2)cc1 | inactive | 
27 | CCCC[n+]1ccc(C)cc1 | inactive | 
28 | c1ccc(N=Nc2ccccc2)cc1 | inactive | 
29 | CC(O)CCO (stereo not given) | inactive | 
30 | CN(C)C(=O)Nc1ccc(Cl)cc1 | inactive | 
31 | CN(N=O)c1ccccc1 | inactive | 
32 | CCC1(c2ccccc2)CCC(=O)NC1=O (stereo not given) | inactive | 
33 | Nc1c(Br)cc([N+](=O)[O-])cc1[N+](=O)[O-] | inactive | 
34 | C#C[C@]1(O)CC[C@H]2[C@@H]3CCC4=CC(=O)CC[C@]4(C)[C@H]3CC[C@@]21C | inactive | 
35 | Clc1ccc(C2(Cn3cncn3)OCCO2)c(Cl)c1 | inactive | 
36 | CN(C)N=O | inactive | 
37 | NC(=S)Nc1ccccc1 | inactive | 
38 | CS(=O)(=O)NC(=O)c1cc(Oc2ccc(C(F)(F)F)cc2Cl)ccc1[N+](=O)[O-] | inactive | 
39 | CCCCC1C(=O)NC(=O)N(C2CCCCC2)C1=O (stereo not given) | inactive | 
40 | C=CCCl | inactive | 
